Screening results from PubChem BioAssay.
sdo1 growth: sdo1-depleted yeast growth rescue. S. cerevisiae sdo1-depleted JHY4D growth rescue, OD600 30 h; stronger effect = higher value; pdr5 snq2 efflux-pump mutant strain. z-score at 10 µM. hit rate 0.21% among 140,000. AID 817;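 active means z-score above 3 at both the 24 hr and the 30 hr optical density reads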;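 further: z-score against mean and SD of all compound wells on the same plate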
MRP1 act: activators of MRP-1. AID 799. hit rate 0.61% among 140,000. H69AR cells + doxorubicin, viability rescue, CellTiter-Glo. viability increase, % at 10 µM;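 active means viability gain under doxorubicin at or above a set limit, the compound median plus 3 SD, cut at about 4.7% in these data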;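 further: MRP-1 overexpressing cells given doxorubicin 25 µM after compound pretreatment; 18-22 h compound pretreatment then 72 h with doxorubicin before readout; 0% = doxorubicin-only wells and 100% = vehicle-treated cells without doxorubicin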
Calb biofilm kill: kills Candida albicans biofilms; C. albicans biofilm + clotrimazole, Alamar Blue; inhibition, % at 6 µM; hit rate 0.14% among 85,000;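 active means inhibition above 20%; inactive means inhibition below 20%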;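 further: preformed 24 hr biofilms exposed to compound for 48 hr; 0% = biofilm without compound and 100% = blank killed by clotrimazole plus chlorhexidine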
MRP resist rev: reverses drug resistance mediated by MRP; H69AR cells + 2 uM doxorubicin, CellTiter-Glo, 72 h; AID 602; differential viability (reversal), % at 10 µM; hit rate 0.04% among 85,000;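 active means viability drop by adding the cancer drug above about 55%, with treated viability meeting a 40% cutoff, limit read from the data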;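 further: viability without doxorubicin minus viability with 2 µM doxorubicin for each compound; larger differential means the compound sensitizes cells more to doxorubicin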
Numbers without * were called inactive. This is a sample that favours compounds with a hit; in the whole collection about 0.98% have one here.

What do the screens show for `Cc1c(C(=O)OC(C)C)sc(N)c1C(=O)OC(C)C`?
sdo1 growth: -0.8; MRP1 act: 5.4*

What do the screens show for `Cc1ccc(C)c(N2CCN(C(=O)CN3C(=O)c4ccccc4C3=O)CC2)c1`?
sdo1 growth: -0.82; MRP1 act: -2; Calb biofilm kill: 0; MRP resist rev: -4

Results for O=C1c2cccc3cccc(c23)C(=O)N1CCN1CCN(CC(O)COc2ccccc2)CC1 (centres undefined) ?
sdo1 growth: 1.1; MRP1 act: 5.0*

Results for Clc1ccc(OCc2nnnn2-c2ccccc2)cc1 ?
sdo1 growth: 0.01; MRP1 act: 7.3*

How did COc1ccc(/C=N/NC(=O)CCCC(=O)NC2CCCCC2)cc1 do in these assays?
sdo1 growth: -0.46; MRP1 act: -4

How did Clc1ccc(OCCSc2ncccn2)c2ccccc12 do in these assays?
sdo1 growth: -1.1; MRP1 act: 5.0*; Calb biofilm kill: 8; MRP resist rev: 2

What do the screens show for `CC(=O)c1c(C)[nH]c(C(=O)N2c3ccccc3CC2C)c1C` (centres undefined)?
sdo1 growth: 0.41; MRP1 act: -1; Calb biofilm kill: 27*; MRP resist rev: 10

What do the screens show for `CC(CCc1ccccc1)NC(=O)COc1ccc(S(=O)(=O)N2CCOCC2)cc1[N+](=O)[O-]` (centres undefined)?
sdo1 growth: 0.27; MRP1 act: -4

What do the screens show for `O=C(OC1CCc2ccccc2C1=O)c1ccccc1O` (centres undefined)?
sdo1 growth: -2; MRP1 act: 14*; Calb biofilm kill: 6; MRP resist rev: -8

What do the screens show for `Cc1cccc(C(=O)Nc2nccs2)c1[N+](=O)[O-]`?
sdo1 growth: 0.4; MRP1 act: -1

How did CCCn1c(SCC#N)nc2c(c1=O)C1(CCCC1)Cc1ccccc1-2 do in these assays?
sdo1 growth: -0.78; MRP1 act: -4; Calb biofilm kill: 9; MRP resist rev: 4

How did COC(=O)c1ccc(-n2cncn2)c(F)c1 do in these assays?
sdo1 growth: 0.29; MRP1 act: -1

How did CC1(C)Cc2c(c(N3CCOCC3)nc3sc4c(NCc5ccco5)nnnc4c23)CS1 do in these assays?
sdo1 growth: 0.06; MRP1 act: -3; Calb biofilm kill: 24*; MRP resist rev: -8

Results for Cc1ccc(Nc2nnc(-c3ccc(N4CCOCC4)c([N+](=O)[O-])c3)c3ccccc23)cc1 ?
sdo1 growth: -1.3; MRP1 act: 5.2*

How did Cc1ccc(NC(=O)c2ccc3c(c2)N(CC(=O)N2CCCCC2)C(=O)C(C)(C)O3)cc1 do in these assays?
sdo1 growth: -0.52; MRP1 act: -5; Calb biofilm kill: 1; MRP resist rev: -24

How did Cc1nnc(NC(=O)COc2ccccc2)s1 do in these assays?
sdo1 growth: 1.4; MRP1 act: 5.1*; Calb biofilm kill: -6; MRP resist rev: 1

What do the screens show for `Cc1cc(NC(=O)CN2C(=O)S/C(=C\c3ccccc3)C2=O)no1`?
sdo1 growth: -0.66; MRP1 act: 5.1*

Results for CCC1SC2=NC(C)=C(C(=O)OCCOC)C(c3ccc(C(=O)OC)cc3)N2C1=O (centres undefined) ?
sdo1 growth: 0.29; MRP1 act: 7.8*; Calb biofilm kill: 9; MRP resist rev: 19

How did N#CCSc1n[nH]c2nc3c(c(=O)n12)C1(CCCC1)Cc1ccccc1-3 do in these assays?
sdo1 growth: -1.9; MRP1 act: 5.0*; Calb biofilm kill: -3; MRP resist rev: 16

How did COc1ccccc1C(CCNS(=O)(=O)c1ccc(C)cc1)c1ccco1 (centres undefined) do in these assays?
sdo1 growth: -0.36; MRP1 act: -2

Results for c1cnc(SCCOc2ccc3c(c2)CCC3)nc1 ?
sdo1 growth: -0.2; MRP1 act: 0; Calb biofilm kill: 46*; MRP resist rev: 6

Results for Cc1ccc(N(C(C)C(=O)O)S(=O)(=O)c2cccnc2)cc1 (centres undefined) ?
sdo1 growth: 1.5; MRP1 act: 0; Calb biofilm kill: 24*; MRP resist rev: 16

How did O=C(NNC(=O)c1cccnc1)Nc1cccc(Cl)c1Cl do in these assays?
sdo1 growth: 0.65; MRP1 act: 0

How did Brc1ccc(-c2nnc3n2CCCCC3)cc1 do in these assays?
sdo1 growth: 2.5; MRP1 act: 0; Calb biofilm kill: 6; MRP resist rev: 0

Results for Cc1nn(C)c(C)c1NC(=O)CSc1nc(C2CC2)nc2c1cnn2-c1ccccc1 ?
sdo1 growth: 1.4; MRP1 act: -7; Calb biofilm kill: -3; MRP resist rev: 78*

How did Cc1ccc(Cn2nc(C)c(NC(=O)c3nn(C)cc3Cl)c2C)cc1 do in these assays?
sdo1 growth: 0.79; MRP1 act: -1; Calb biofilm kill: 3; MRP resist rev: -24

Results for CCOC(=O)C1CCN(C(=S)Nc2cc(OC)c(OC)cc2C(=O)OC)CC1 ?
sdo1 growth: 0.48; MRP1 act: -2; Calb biofilm kill: -6; MRP resist rev: -27

What do the screens show for `COc1ccc(OC)c(NC(=O)c2cnc(Nc3ccccc3OC)c3ccccc23)c1`?
sdo1 growth: -0.4; MRP1 act: -1

What do the screens show for `S=C(N/N=C/c1ccccc1)N1CCOCC1`?
sdo1 growth: 0.58; MRP1 act: 0

Results for CCOc1ccc(NCc2nnc(SCc3ccc(Cl)cc3)n2-c2ccccc2)cc1 ?
sdo1 growth: -0.81; MRP1 act: 0

What do the screens show for `O=C(CN1C(=O)S/C(=C\c2ccc(Cl)cc2)C1=O)NNC(=O)c1ccccc1O`?
sdo1 growth: -0.54; MRP1 act: 7.7*

What do the screens show for `CC(=O)c1ccc(NC(=O)CCCN2C(=O)/C(=C/C(C)=C/c3ccccc3)SC2=S)cc1`?
sdo1 growth: -0.28; MRP1 act: 6.1*

Results for Clc1ccccc1N1CCN(c2ncnc3nc[nH]c23)CC1 ?
sdo1 growth: -2; MRP1 act: -1; Calb biofilm kill: -1; MRP resist rev: 15

How did O=[N+]([O-])c1ccc(O)c(/C=N/n2cnc3ccccc32)c1 do in these assays?
sdo1 growth: -0.51; MRP1 act: 5.2*

What do the screens show for `COC(=O)c1cnn(-c2cc(Oc3ccccc3)ncn2)c1N`?
sdo1 growth: -0.99; MRP1 act: 5.7*

What do the screens show for `O=C(Nc1nc(=O)n(C(=O)C2CC2)s1)c1ccccc1`?
sdo1 growth: -0.3; MRP1 act: 6.8*

What do the screens show for `CCOC(=O)C(C(=O)Nc1nccs1)C1CCCCC1` (centres undefined)?
sdo1 growth: 0.67; MRP1 act: 4.7*; Calb biofilm kill: 3; MRP resist rev: 14

What do the screens show for `O=C(COC(=O)c1ccc(S(=O)(=O)Nc2ccccc2)cc1)NCc1ccco1`?
sdo1 growth: 0.2; MRP1 act: -1

Results for C=CCNc1oc(-c2ccc(OCC)cc2)nc1C#N ?
sdo1 growth: 0.89; MRP1 act: -2; Calb biofilm kill: -2; MRP resist rev: 20

Results for CC1CCC(NC(=O)Cn2c3c(c(-c4ccccc4Cl)cc2=O)CCC3)CC1 (centres undefined) ?
sdo1 growth: -1.6; MRP1 act: 8.2*; Calb biofilm kill: 3; MRP resist rev: -1
